# In the library only some 4.8% were active in any assay of this set; here they are far more common.
# DAX1 inh-1 = DAX1 (NR0B1) inhibition, primary screen | inhibition, % at 6.8 µM | 1.1% of 370,000 active | HEK293T StAR-luciferase reporter, SF-1/DAX-1 repression relief | AID 652010;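 active = inhibition above the mean over all tested compounds plus 3 SD, cut at about 3.6% in these data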;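 also: 0% = DAX-1 cells with DMSO and 100% = cells lacking DAX-1 with DMSO; higher inhibition means more luminescence from relief of DAX-1 repression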
# NR1D1 modulator = Rev-erb alpha (human) modulation. P20393. 0.79% of 370,000 active. activity, % at 10 µM. Rev-erbα–FITC-DNA binding, fluorescence polarization, 90 min. AID 1259318;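 active = activity above about 14%, limit read from the data; passing the limit was not always enough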;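 also: 0% = DMSO wells with 35 nM protein and 100% = DMSO wells with 750 nM protein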
# ssDAF-12 act = activators of S. stercoralis DAF-12 nuclear receptor; HEK293 ssDAF-12/GRIP1 lit1-tk-luc reporter, luminescence; % of 3 µM dafachronic acid response; activation, % at 6.8 µM; 1% of 370,000 active;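 active = activation above the mean over all tested compounds plus 3 SD, cut at about 0.9% in these data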;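 also: 0% = DMSO-only wells and 100% = 3 µM delta7-dafachronic acid wells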
# hcDAF-12 act = activates DAF-12 receptor from parasite H. contortus; HEK293 hcDAF-12 lit1-tk-luc reporter, luminescence; 0% DMSO, 100% Δ7-dafachronic acid; AID 652067; activation, % at 6.8 µM; 1.4% of 370,000 active;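 active = activation above the mean of all tested compounds plus 3 SD, cut at about 5.5% in these data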;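 also: 100% = response to 3 µM Δ7-dafachronic acid high control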
# DAX1 inh-2 = NR0B1 (DAX1) inhibition; 0.99% of 340,000 active; HEK293 Gal4-DAX1 luciferase reporter, luminescence; inhibition, % at 6.75 µM; P51843;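 active = inhibition above the mean over all tested compounds plus 3 SD, cut at about 4.2% in these data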;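 also: 0% = DAX1-transfected cells with DMSO and 100% = empty-vector control cells with DMSO; inhibition shows as a rise in luminescence from relieved DAX1 repression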
# Target sequence (P51843 207-470 limits assumed): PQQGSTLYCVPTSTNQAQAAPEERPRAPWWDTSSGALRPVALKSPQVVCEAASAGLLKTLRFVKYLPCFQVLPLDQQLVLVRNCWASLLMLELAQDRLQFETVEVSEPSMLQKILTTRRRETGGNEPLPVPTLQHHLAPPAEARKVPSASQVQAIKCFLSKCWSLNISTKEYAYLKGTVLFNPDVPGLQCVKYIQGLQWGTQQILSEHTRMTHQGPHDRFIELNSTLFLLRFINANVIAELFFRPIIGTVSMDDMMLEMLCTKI
# hgDAF-12 ag = hgDAF-12 agonism, primary luciferase screen; 1.8% of 370,000 active; HEK293 GAL4-hgDAF12 UAS-luciferase reporter, agonist luminescence; normalized to butyrate control; activation, % at 6.8 µM; AID 687014;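 active = activation above a cutoff set at the mean of all screened compounds plus 3 SD, cut at about 10% in these data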;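 also: 0% = DMSO wells and 100% = sodium butyrate wells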
# Numbers without * were called inactive; x = not tested or not shown.
SMILES,DAX1 inh-1,NR1D1 modulator,ssDAF-12 act,hcDAF-12 act,DAX1 inh-2,hgDAF-12 ag
CC(C)(C)c1cc(N2CCOCC2)n2ncc(-c3ccccc3)c2n1,0,5,0,1,1,-1
O=C(CNC(=S)N(Cc1ccccc1)Cc1cccs1)NCc1ccc(F)cc1,-1,-2,-2,6.4*,-1,-4
Cn1c(-c2ccc(F)c(F)c2)cc2onc(-c3ccccc3)c2c1=O,2,4,0,4,4,12*
O=C(C[n+]1cccc2ccccc21)c1ccc(Br)cc1,0,-2,2.2*,5,2,3
CN(C)c1ccc(Nc2ccc([N+](=O)[O-])cn2)cc1,1,9,0,1,5.4*,7
Nc1nc(-c2cccc(F)c2)cs1,1,6,0.9*,3,5.2*,5
Brc1ccc(-c2noc(CCc3ccccc3)n2)o1,2,-6,0,6.1*,2,7
COc1cccc(-c2nnn(CC(C)=O)n2)c1,1,0,0,4,1,11*
O=C(Cn1cc2c(n1)CCCC2)N1CCc2ccccc21,0,-5,1,1,4.5*,-4
CC(=O)c1cccc(NC(=S)NC(=O)c2cccc(Cl)c2)c1,1,-2,0,1,0,5
Cc1nc(NC(=O)/C=C/c2ccc(F)cc2)sc1C(=O)N(C)C,1,4,-2,0,0,-1
O=C(Nc1cccc2nsnc12)c1ccc2c(c1)OCCO2,2,-3,0,5.6*,1,10
O=C(NCCc1ccccc1Cl)[C@@H]1CCCN1C(=O)[C@@H](NC(=O)N1CCOCC1)c1ccccc1,1,-8,-1,-1,x,3
Cc1ccccc1N1CCN(C2=Nc3ccccc3Sc3ccccc32)CC1,-1,0,-2,-3,x,-7
COC(=O)C1=C(C)N(Cc2ccccc2C(F)(F)F)C(=NCc2ccc(OC)cc2)NC1c1ccc(C(F)(F)F)cc1 (stereo unspecified),-1,-5,0,-1,x,4
O=C(OCC#CCSc1nnc(-c2ccc(Cl)cc2)o1)c1ccc(F)cc1,x,3,-1,0,x,3
CCN(CC)C(CNC(=O)CSc1nnnn1-c1c(C)cccc1C)c1ccco1 (stereo unspecified),3.6*,4,0,-1,0,0
COc1cc(CNCCc2ccccc2)cc(Br)c1OCC(=O)Nc1ccccc1C,1,5,0,-2,4.3*,1
CC1=NN(c2ccccc2)C(=O)C1N=Nc1ccc(N)cc1 (stereo unspecified),-3,0,-1,1,-4,0
CCN(CCN(C)C)C(=O)Cn1ncc2c1-c1cc(C)ccc1OC2,0,3,-1,-1,5.6*,2
Nc1ccc(-c2nc3cc(N)ccc3o2)cc1,2,1,-1,4,1,11*
O=[N+]([O-])c1ccc(N/N=C/c2ccccc2)c(F)c1,0,12,-1,1,1,12*
CC(C)(C)c1cccc(N/C(=C\C(=O)c2ccccc2)c2ccccc2)c1,1,-5,-1,2,x,3
CCOc1ccccc1N(C(=O)Nc1ccc(Cl)cc1)C1=NCCS1,1,-9,-1,5,-1,2
NC(=O)c1c(NC(=O)c2cccnc2)sc2c1CCCCC2,0,-2,-1,0,0,3
SMILES,DAX1 inh-1,NR1D1 modulator,ssDAF-12 act,hcDAF-12 act,DAX1 inh-2,hgDAF-12 ag
O=C(COc1ccccc1)NNc1nc2c(F)cc(F)cc2s1,0,2,-1,1,-1,-2
CC(C)(C)OC(=O)NCc1ccc(NC(=O)c2nc[nH]c2C(=O)Nc2cc(Br)ccc2F)cc1,1,2,1.1*,-1,x,3
COc1ccc2c(c1)oc(=O)c1cc(OC)ccc12,3,-12,0,0,4.6*,13*
CC(C)(C)OC(=O)N1CCC2CCN(S(C)(=O)=O)CC21 (stereo unspecified),-1,1,-1,0,x,2
CC(=O)c1ccc(NC(=O)Nc2cccnc2)cc1,4.1*,-5,0,1,0,5
CC(C=NN=C1C(=O)Nc2ccccc21)=Cc1ccccc1,-2,-3,0,-1,x,-2
CC1=CC(=C(c2ccc(N)cc2)c2ccc(N)cc2)C=CC1=N,x,-8,x,x,x,x
CC(C)CNC(=O)OCc1cn(Cc2cccc(F)c2)nn1,0,-3,-1,-1,x,6
C=C1C2CCC(C2)C1(C)C (stereo unspecified),x,-1,x,x,x,x
C[N+](C)(C)CC(=O)N1CCN(c2ccc3ccccc3n2)CC1,1,4,-1,0,0,-1
Cc1ccc(N=Nc2c(N)n(-c3ccccc3)[nH]c2=O)cc1,1,-1,0,5.6*,3,9
COC(=O)c1ccc(-c2n[nH]c(=O)c3ccccc23)cc1,0,0,-1,-2,0,0
COCCn1c(SCC(=O)Nc2ccc(F)cc2)nc2c([nH]c3ccccc32)c1=O,0,1,0,5,-1,3
Cc1cccc2nc(CSc3ccc(Cl)cc3)cn12,4.2*,0,-1,2,2,12*
COc1ccc(/[N+]([O-])=C/c2ccoc2)cc1,3,0,0,2,3,11*
COC[C@@H](O)[C@H]1OCc2cccc(OC)c2[C@@H]1/C=C/c1ccccc1,0,5,-2,-2,x,-3
COCCN1Cc2cc(C(=O)OC)c3c(c2C1=O)c1cc(F)ccc1n3C(=O)c1ccccc1,-2,-1,-2,-1,x,-5
O=C(N=Nc1c(O)n(Cc2ccccc2)c2ccccc12)c1ccc(O)cc1,3.6*,0,0,6.0*,1,8
COc1ccc(Cn2cc3c(-c4ccc(F)cc4)nnc-3c3cc(OC)c(OC)cc32)cc1,-1,5,-1,-1,0,-3
COCCn1c(SCC(=O)Nc2ccc(F)cc2F)nc2c([nH]c3ccccc32)c1=O,3,1,1,4,0,-3
O=C(O)C1Cc2[nH]cnc2C(c2ccccc2O)N1 (stereo unspecified),0,-3,0,6.0*,1,1
